We go through 1 molecule from PubChem BioAssay AID651871 (Sanford-Burnham Center for Chemical Genomics, 2012).

This experiment deals with HL-1. In words: cardiomyocyte survival under oxidative or metabolic stress – cell-based, panel, H9c2 and HL-1, ATP luminescence, set 2, SAR follow-up (AID 651871).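 Further: cells exposed to stressor for 2 h before ATP readout; reference of the scale not given here.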 Conditions: H9c2/HL-1 cardiomyocytes, 2-deoxyglucose stress, with 2-deoxyglucose, run 14, at 39.5 µM (top of the series).

Regarding `COc1ccc2c(c1OC)C(=O)N1c3ccccc3C(=O)N(Cc3cccc(Cl)c3Cl)C21` (stereo unspecified), the activity (protection/inhibition) came out at 31.8%.
